“And” between values parts separate entries of the source, which are not always exact repeats. Equal entries are not always repeated. Records with an inconclusive call do not appear. The source made the active and inactive calls. Unless noted, calls follow the shape of the dose curve; as a rule, active = well fitted curve in the direction sought with a large enough effect; inconclusive = small, poorly fitted or top-dose-only effect, or another doubt; inactive = no such curve, though single readings can be large; an effect the other way counts as inactive or inconclusive.
How the values were obtained:
OV90 = experiment: Primary qHTS to identify gynecologic anti-cancer compounds using libraries of approved drugs and bioactive compounds (AID 1345084); conditions: Gynecologic cancer cell panel viability, ATPlite luminescence, 48 h; series mostly up to 57.5 µM; also: nearly all actives have a fitted effect of over 55% in size; also: potency is read from the fitted curve at half-maximal effect
Outline: (§1)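 48 h compound exposure at 37 C, 5% CO2; five-point qHTS. ATPlite luminescence readout of cell ATP.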

PA-1 = experiment: as above; conditions: Gynecologic cancer cell panel viability, ATPlite luminescence, 48 h; series mostly up to 57.5 µM
Outline: as §1

SKOV3 = experiment: as above; conditions: Gynecologic cancer cell panel viability, ATPlite luminescence, 48 h; series mostly up to 57.5 µM
Outline: as §1

Tov-21-G = experiment: as above; conditions: Gynecologic cancer cell panel viability, ATPlite luminescence, 48 h; series mostly up to 57.5 µM
Outline: as §1

Tov112D = experiment: as above; conditions: Gynecologic cancer cell panel viability, ATPlite luminescence, 48 h; series mostly up to 57.5 µM
Outline: as §1

[1] = Drug repurposing screens with cells derived from glioblastoma tumor samples (AID 1345199); conditions: GBM patient neurospheres viability, ATP luminescence, 48 h; also: % is scaled to controls: 0 for no effect and ±100 for the full control effect; nearly all actives have a fitted effect of over 40% in size
Outline: (§2)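 Primary testing used CD133+ neurospheres from four GBM patients, seven concentrations, 48 h exposure and ATP-based viability; confirmation added three slower-growing patient lines.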

astro = experiment: as above; conditions: viability, ATP luminescence, 48 h; series mostly up to 45.9 µM
Outline: as §2

[2] = qHTS assay for small molecule activators of the human pregnane X receptor (PXR) signaling pathway (AID 720659; call rule not given here; also: 0% is about no effect)
[3] = target: Nuclear receptor subfamily 1 group I member 2 (Rattus norvegicus) (UniProt Q9R1A7); experiment: qHTS assay for small molecule activators of the rat pregnane X receptor (rPXR) signaling pathway (AID 651751; call rule not given here; also: 0% is about no effect); conditions: rPXR reporter cells, luciferase (One-Glo), 24 h
[4] = qHTS assay to identify inhibitors of the type 1 interferon - major histocompatibility complex class I in skeletal muscle: Counter screen cell viability and HiBit confirmation (AID 1347412); conditions: iHSKM muscle cells + IFN-b, HiBiT or CellTiter-Glo, 24 h; for Potency: HiBiT; for activity change, negative = inhibition: Viability, at 45.9 µM (top of the series); also: potency is read from the fitted curve at half-maximal effect; as to activity change, negative = inhibition: % is scaled to controls: 0 for no effect and ±100 for the full control effect; as to all read-outs here: nearly all actives have a fitted effect of over 60% in size
Outline: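 After 24 h with human IFN-beta (4 ng/ml) and compound titrations (top 46 uM final, 1:3, 12 points), HLA-B HiBit myoblasts were lysed for either Nano-Glo HiBiT luminescence or CellTiter Glo viability on paired plates.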

[5] = at 45.9 µM (top of the series), tumour line B
[6] = at 45.9 µM (top of the series), tumour line D
[7] = at 46.1 µM (top of the series), tumour line C
[8] = at 46 µM (top of the series), tumour line A

Nuclear receptor subfamily 1 group I member 2 (Rattus norvegicus), sequence (Q9R1A7 whole entry, looked up): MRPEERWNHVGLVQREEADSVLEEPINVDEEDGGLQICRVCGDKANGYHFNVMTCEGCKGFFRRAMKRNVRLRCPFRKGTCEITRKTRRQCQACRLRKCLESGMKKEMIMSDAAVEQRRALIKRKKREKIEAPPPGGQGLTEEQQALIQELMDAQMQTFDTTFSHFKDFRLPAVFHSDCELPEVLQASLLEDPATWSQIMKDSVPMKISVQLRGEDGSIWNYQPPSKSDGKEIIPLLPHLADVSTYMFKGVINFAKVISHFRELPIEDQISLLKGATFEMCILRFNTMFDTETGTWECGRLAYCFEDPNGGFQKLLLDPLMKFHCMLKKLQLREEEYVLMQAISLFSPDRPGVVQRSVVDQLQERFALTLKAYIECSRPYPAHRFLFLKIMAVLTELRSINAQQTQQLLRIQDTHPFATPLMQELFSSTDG

CCCCC1C(=O)N(c2ccccc2)N(c2ccccc2)C1=O
inactive: Potency (OV90) | Potency (PA-1) | Potency (SKOV3) | Potency (Tov-21-G) | Potency (Tov112D) | activity, negative = cell killing [1, 5] -14.3% and -18.7% | activity, negative = cell killing [1, 6] -13.1% and -6.92% | activity, negative = cell killing [1, 7] 4.16% and -25.1% | Potency (astro)

CC(=O)O[C@]1(C(C)=O)CC[C@H]2[C@@H]3C=C(Cl)C4=CC(=O)[C@@H]5C[C@@H]5[C@]4(C)[C@H]3CC[C@@]21C
inactive: Potency (OV90) | Potency (PA-1) | Potency (SKOV3) | Potency (Tov-21-G) | Potency (Tov112D) | activity, negative = cell killing [1, 5] -17.9% | activity, negative = cell killing [1, 6] -23% | activity, negative = cell killing [1, 7] 2.8% | Potency (astro) | outcome [2]

CC(C)NCC(O)COc1cccc2[nH]ccc12 (stereo unspecified)
inactive: Potency (OV90) | Potency (PA-1) | Potency (SKOV3) | Potency (Tov-21-G) | Potency (Tov112D) | activity, negative = cell killing [1, 5] -5.39% | activity, negative = cell killing [1, 6] -14.8% | activity, negative = cell killing [1, 8] -24.6% | activity, negative = cell killing [1, 7] 1.52%

O=C(O)Cc1cccc2ccccc12
inactive: Potency (OV90) | Potency (PA-1) | Potency (SKOV3) | Potency (Tov-21-G) | Potency (Tov112D) | activity, negative = cell killing [1, 5] -11.6% | activity, negative = cell killing [1, 6] 18.7% | activity, negative = cell killing [1, 8] -19.6% | activity, negative = cell killing [1, 7] -6.29% | activity, negative = cell killing ([1]; at 91.6 µM (top of the series), tumour line A) -29.8% | activity, negative = cell killing ([1]; at 91.6 µM (top of the series), tumour line B) 9.54% | activity, negative = cell killing ([1]; at 91.6 µM (top of the series), tumour line D) -15.1% | activity, negative = cell killing ([1]; at 99.2 µM (top of the series), tumour line C) 10.5% | max response [3] -1.12% and -1.15% | outcome [2]

CN(C)Cc1ccc(-c2nc3cccc4c3n2CCNC4=O)cc1
inactive: Potency (OV90) | Potency (SKOV3) | Potency (Tov112D)

CCOc1ccc(Nc2nc(-c3c(C)nc4ccccn34)cs2)cc1
active: Potency (OV90) 1.41 µM | Potency (Tov-21-G) 0.316 µM | Potency (Tov112D) 158 nM

COc1cc(Nc2ncc(F)c(Nc3ccc4c(n3)NC(=O)C(C)(C)O4)n2)cc(OC)c1OC
active: Potency (SKOV3) 15.8 µM | Potency [4] 1.25 µM
inactive: activity change, negative = inhibition [4] -9.37%

CC1=C(/C=C/C(C)=C/C=C/C(C)=C/C(=O)Nc2ccc(O)cc2)C(C)(C)CCC1
inactive: outcome [2]
active: Potency (OV90) 31.6 µM | Potency (PA-1) 4.47 µM | Potency (Tov-21-G) 20 µM

CC(=O)Nc1ccc([C@H](C)C(=O)Nc2ncc(C(C)C)s2)cc1
active: Potency (PA-1) 22.4 µM | Potency [4] 2.49 µM
inactive: Potency (SKOV3) | activity change, negative = inhibition [4] -0.582%

NC(=O)c1cnc(-c2ccc(C3(N)CCC3)cc2)c(-c2ccccc2)c1
active: Potency (SKOV3) 28.2 µM
inactive: Potency (Tov112D)

CC(C)(C)Cn1c(N)nc2ccc(-c3[nH]c(C(C)(C)C)nc3-c3ccc(F)cc3)nc21
inactive: Potency (PA-1) | Potency (Tov-21-G) | Potency (Tov112D)

O=C(CCCCCCC(=O)Nc1ccccc1)NO
inactive: activity change, negative = inhibition [4] 2.12%
active: Potency (SKOV3) 3.16 µM and 12.6 µM | Potency (Tov-21-G) 11.2 µM and 5.01 µM | Potency (Tov112D) 7.08 µM and 11.2 µM | Potency [4] 3.52 µM

CC(C)C(=O)Nc1ncc(-c2cc(C(F)F)nn2-c2c(Cl)cccc2Cl)s1
inactive: Potency (OV90) | Potency (SKOV3)

CCS(=O)(=O)N1CC(CC#N)(n2cc(-c3ncnc4[nH]ccc34)cn2)C1
inactive: Potency (OV90) | Potency (PA-1) | Potency (Tov112D) | activity change, negative = inhibition [4] -4.12%

COc1cc(N2CCC(N3CCN(C)CC3)CC2)ccc1Nc1ncc(Cl)c(Nc2ccccc2S(=O)(=O)C(C)C)n1
active: Potency (PA-1) 10 µM | Potency (Tov-21-G) 7.08 µM | Potency [4] 17.6 µM

CN[C@@H](C)C(=O)N[C@H]1CN(C(=O)CC(C)C)CC[C@H]2CC[C@@H](C(=O)NC(c3ccccc3)c3ccccc3)N2C1=O
active: Potency (SKOV3) 7.94 µM | Potency (Tov-21-G) 5.62 µM
inactive: Potency (OV90)

COc1cc2c(cc1OC)CN(CCc1ccc(NC(=O)c3cc(OC)c(OC)cc3NC(=O)c3cnc4ccccc4c3)cc1)CC2
active: Potency (PA-1) 11.2 µM

O=C(NCc1ccccc1)c1csc(Nc2ccncn2)n1
active: Potency [4] 9.91 µM
inactive: Potency (OV90) | Potency (PA-1) | Potency (Tov112D) | activity change, negative = inhibition [4] -20.4%

CCn1cc(C(=O)O)c(=O)c2ccc(C)nc21
inactive: Potency (OV90) | Potency (SKOV3) | Potency (Tov-21-G) | Potency (Tov112D) | activity, negative = cell killing [1, 5] -0.634% | activity, negative = cell killing [1, 6] -3.73% | activity, negative = cell killing [1, 7] -15.1% | outcome [2]

From PubChem BioAssay (NCATS)
